The values that follow come from PubChem BioAssay.

Assay [1] is described as follows: inhibitors of TNFa-induced NFkB p65 translocation, primary screen, imaging, HUVEC, MLSMR starter and 10KST1 sets (AID 438;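 active = inhibition above 20% together with a positive visual image hit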;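 also: compound added about 3h40 before a 20 min TNFalpha stimulation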;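 as to inhibition: signal is the nuclear over cytoplasmic p65 intensity ratio per well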). As to conditions: HUVEC TNFa-induced p65 nuclear translocation; cell count: measured here: nuclei count (cytotoxicity indicator), at 2.08 µM; inhibition: at 2 µM, stronger effect = higher value, 0% TNFa-plus-vehicle, 100% no-TNFa wells.
Assay [2] is described as follows: reduction of polyQ htt aggregates in cells – imaging, exon1htt(103Q)mCFP cells, high-content imaging, primary screen (AID 483;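 active = visual image review flags a hit and inhibition of aggregation exceeds 20%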;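 also: compound exposure lasted 3 days before fixation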;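 as to nuclei count: percent of the per-plate median nuclei count of sample wells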). As to conditions: exon1htt(103Q)mCFP cell line, aggregate imaging, at 2 µM; inhibition of aggregation: stronger effect = higher value; nuclei count: measured here: cell count, toxicity.
Assay [3] is described as follows: endothelial E-selectin expression blockers – imaging, HUVEC, immunofluorescence, MLSMR starter and 10KST1 sets, primary screen (AID 487;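 active = visually confirmed hit in the image check and inhibition above 20%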;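 as to inhibition: signal is fraction of cell area covered by stained E-selectin grains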;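 as to nuclei count: 100% = median nuclei count of all wells on the same plate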). The settings on record: HUVEC TNFalpha-induced E-selectin immunofluorescence imaging, at 2 µM; inhibition: stronger effect = higher value; nuclei count: measured here: cell number, toxicity.
Assay [4] in a line: Primary imaging screen for DUSP6 inhibitors that restore phospho-Erk in transfected HeLa cells, chemical complementation (AID 609;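 active = compounds giving at least 50% inhibition in the cell-based MKP-3 phosphatase rescue imaging test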;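 as to inhibition: phospho-Erk level distribution per well compared with pooled transfected vehicle control wells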). The settings on record: HeLa MKP-3 transfected, phospho-Erk imaging KS statistic, at 10 µM, cells stimulated with TPA for 15 min.
The target in assay [5] is Dual specificity protein phosphatase 6 (Homo sapiens) (UniProt Q16828). The description is as above. The settings on record: HeLa MKP-3 transfected, phospho-Erk imaging KS statistic; at 10 µM; stronger effect = higher value; cells stimulated with TPA for 15 min.
Chain of Dual specificity protein phosphatase 6 (Homo sapiens) (Q16828 whole entry, looked up): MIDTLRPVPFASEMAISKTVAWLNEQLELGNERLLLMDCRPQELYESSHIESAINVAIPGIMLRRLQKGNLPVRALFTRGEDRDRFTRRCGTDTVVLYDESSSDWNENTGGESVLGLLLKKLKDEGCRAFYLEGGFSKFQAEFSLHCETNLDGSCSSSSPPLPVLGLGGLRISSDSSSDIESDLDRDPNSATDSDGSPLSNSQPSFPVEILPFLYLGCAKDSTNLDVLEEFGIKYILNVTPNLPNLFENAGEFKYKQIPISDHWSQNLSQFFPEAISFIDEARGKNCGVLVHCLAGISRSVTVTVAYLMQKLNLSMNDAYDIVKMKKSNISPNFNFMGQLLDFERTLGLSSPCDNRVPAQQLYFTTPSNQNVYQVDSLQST
Assay [6] deals with Voltage-gated potassium channel subunit beta-2 (Rattus norvegicus) (UniProt P62483). In words: inhibitors of rat Kvbeta2 reductase activity – biochemical, NADPH fluorescence, primary screen (AID 622;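 active = fluorescence slope higher than the sample average by over 3 SD, cut at about -0.22 in these data, passing the limit was not always enough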;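 also: slope of raw intensity against log time taken from 70 to 1610 s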). The settings on record: recombinant KvBeta, 4-cyanobenzaldehyde reduction, at 10 µM, stronger effect = higher value.
Chain of Voltage-gated potassium channel subunit beta-2 (Rattus norvegicus) (P62483 whole entry, looked up): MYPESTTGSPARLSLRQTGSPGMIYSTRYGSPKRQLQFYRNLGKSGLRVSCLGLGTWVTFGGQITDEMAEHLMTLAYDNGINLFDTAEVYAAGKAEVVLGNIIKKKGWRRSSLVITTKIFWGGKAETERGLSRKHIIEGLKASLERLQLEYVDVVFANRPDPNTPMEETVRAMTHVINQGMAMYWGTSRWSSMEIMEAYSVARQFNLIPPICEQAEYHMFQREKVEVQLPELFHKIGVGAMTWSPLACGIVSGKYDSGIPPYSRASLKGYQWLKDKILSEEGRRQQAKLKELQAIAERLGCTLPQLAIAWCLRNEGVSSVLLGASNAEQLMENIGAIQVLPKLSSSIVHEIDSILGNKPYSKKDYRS
For assay [7] the target is unchanged. The assay is described as follows: enhancers of rat Kvbeta2 NADPH turnover – biochemical, NADPH fluorescence, primary screen (AID 623;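 active = NADPH fluorescence slope more negative than the mean of all samples by about 3 SD, 99.7% confidence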;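 also: fluorescence intensity change per second fitted from 20 to 320 s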). As to conditions: Recombinant KvBeta, NADPH fluorescence decrease slope, 10 min; at 10 µM; stronger effect = lower value.
For assay [8], the target named is Alpha-2C adrenergic receptor (Homo sapiens) (UniProt P18825). In words: compounds altering alpha2C-coupled GIRK flux – cell-based, HEK293 alpha2C/GIRK1/2, thallium flux, primary screen (AID 624;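 active = fluorescence slope after compound addition differing from the mean of all screened samples at 99.7% confidence, in either direction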;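 also: slope of fluorescence ratio to pre-addition baseline per second over 15 to 24 s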). As to conditions: thallium flux BTC fluorescence, at 10 µM, actives lie on both sides.
Chain of Alpha-2C adrenergic receptor (Homo sapiens) (P18825 whole entry, looked up): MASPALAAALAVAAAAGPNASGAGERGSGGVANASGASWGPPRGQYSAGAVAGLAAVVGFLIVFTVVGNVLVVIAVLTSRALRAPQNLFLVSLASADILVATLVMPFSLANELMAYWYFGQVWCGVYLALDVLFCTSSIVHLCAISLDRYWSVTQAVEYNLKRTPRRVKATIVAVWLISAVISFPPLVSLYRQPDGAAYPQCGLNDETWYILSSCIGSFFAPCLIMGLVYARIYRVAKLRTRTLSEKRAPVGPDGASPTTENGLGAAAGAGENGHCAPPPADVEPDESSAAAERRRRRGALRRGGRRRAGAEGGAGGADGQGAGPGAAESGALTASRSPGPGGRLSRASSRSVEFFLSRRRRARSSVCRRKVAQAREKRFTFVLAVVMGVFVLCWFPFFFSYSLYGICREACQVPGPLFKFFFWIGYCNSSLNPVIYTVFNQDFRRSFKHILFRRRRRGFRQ
Assay [9] is described as follows: inhibitors of larval lipid processing in zebrafish, primary screen, whole organism, PED6 fluorescence, gall bladder and intestine (AID 686;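 active = a full or partial loss of lipid-probe fluorescence in the fish gall bladder, intestine or both, judged by eye; inactive = no fluorescence loss, or compound toxic to the fish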;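 also: larvae 5 to 7 days old with five fish per well; signal comes from phospholipase A2 cleavage of quenched PED6 carried via bile; overnight exposure to compound and PED6 before scoring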). As to conditions: Zebrafish larvae PED6 lipid processing, fluorescence scoring; screened at 20 µM (by protocol).
A short description of assay [10]: loss of swimming-algae plug formation – whole organism, Chlamydomonas reinhardtii, WT vs cilia-less mutant, absorbance, 96-well, primary screen (AID 463189).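 Also: 0% = wild type cc124 cells in DMSO and 100% = ciliumless bld1 mutant cells.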 The settings on record: Chlamydomonas reinhardtii gravitaxis, OD600 absorbance, 2 days; at 10 µM; stronger effect = higher value.
Assay [11] in a line: blockers of RIG-like receptor reporter activation – cell-based, Sendai virus stimulus, luciferase, 10K MLSCN set, TLR/RLR signaling modifier project, primary screen (AID 602276;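 active = inhibition at or above 50% at 10 µM; inactive = inhibition below 50%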;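 also: firefly luciferase from ISG56 promoter only with Renilla not read in this screen; 0% = Sendai virus plus DMSO and 100% = medium plus DMSO without virus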). As to conditions: HEK293 RL24 IRF3 luciferase reporter, at 10 µM, stronger effect = higher value. Background: A reporter such as luciferase makes a cellular process visible.
A short description of assay [12]: TLR3 IRF3 reporter activation blockers – cell-based, poly I:C stimulus, luciferase, 10K MLSCN set, primary screen (AID 602277;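 active = inhibition of the reporter signal at or above 50%; inactive = inhibition below 50%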). The settings on record: HEK293-TLR3 RL24 IRF3 luciferase reporter, at 10 µM, stronger effect = higher value.
[13] abbreviates: measured here: cell density z-score.
[14] abbreviates: measured here: nuclear c-Myc green intensity z-score.
Setting [15] is: measured here: nuclear pErk red intensity z-score, stronger effect = higher value.

Several values for one entry are separate records, joined by “and”; a condition that tells them apart may be missing. Identical values can stand only once. Activity calls are given as the source filed them.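 The calls were made as follows, unless noted: active = inhibition at or above 50% relative to wild type and mutant plate controls; inactive = inhibition below 50%.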

As usually defined, the inhibition is the change of the read-out against control, counted positive when it falls.

With `CN=c1sc2ccccc2n1CC(O)COCc1ccco1` (stereo not given), the cell count in assay [1] came to 575. Further, the inhibition in assay [1] is 0.4% (inactive); in [3], -71.1% (inactive); in assay [5], 1.04% (inactive); in [10], 7.79% (inactive); in [11], 12.5% (inactive); in assay [12] it was 29.1% (inactive). The inhibition of aggregation in [2] is 6.5% (inactive). The nuclei count was determined as 98.5% in assay [2] and 138% in assay [3]. Besides, the z-score in assay [4] (setting [13]) is 0.277; in assay [4] (setting [14]), 0.426; in assay [4] (setting [15]), 0.235. In assay [6], the fluorescence slope is -0.302 (inactive). The NADPH fluorescence slope in [7] was -1.1e-05 (inactive). Moreover, in assay [8], the slope was 0.00567 (inactive). Moreover, the molecule was classed as inactive in assay [9].
In the case of `CCOC(=O)c1c(C(F)(F)C(F)(F)C(F)(F)C(F)(F)F)n[nH]c1C`, in assay [1], the cell count turned out to be 532. Besides, the inhibition in [1] was -3.7% (inactive); in assay [3], -78.6% (inactive); in assay [5], 11.3% (inactive); in assay [10] it was 17.6% (inactive); in assay [11] it was 17.2% (inactive); in [12], 24.6% (inactive). In addition, the inhibition of aggregation in assay [2] is 10.3% (inactive). Also, the nuclei count in [2] amounted to 97.3%; in assay [3], 128%. The z-score in assay [4] (setting [13]) is -0.312; in [4] (setting [14]) it was 0.0825; in assay [4] (setting [15]) it was -0.449. The fluorescence slope in assay [6] was -0.521 (inactive). For the same molecule, in assay [7], the NADPH fluorescence slope was -9.8e-05 (inactive). Moreover, the slope in [8] is 0.00424 (inactive). Besides, the outcome in [9] was inactive.
`C[C@]12C[C@H](O)[C@H]3[C@@H](CCC4=CC(=O)CC[C@@]43C)[C@@H]1CC[C@@H]2C(=O)CO`: in assay [1], the cell count was 627. In addition, the inhibition in assay [1] is -3.6% (inactive); in assay [3], -37.7% (inactive); in assay [5] it was 9.37% (inactive); in assay [10], 3.78% (inactive) and -16.2% (inactive); in assay [11], 5.57% (inactive); in assay [12], 32.8% (inactive). The inhibition of aggregation in assay [2] is -21.5% (inactive). The values for the nuclei count in [2] and in assay [3] were 101% and 102%, respectively. Besides, the z-score in assay [4] (setting [13]) was 0.905; in assay [4] (setting [14]), 0.0812; in [4] (setting [15]) it was -0.546. For the same molecule, in assay [6], the fluorescence slope was -0.526 (inactive). Besides, the NADPH fluorescence slope in assay [7] is -4.5e-06 (inactive). In assay [8], the slope was 0.00481 (inactive). The outcome in [9] was inactive.
On to `C[C@@H]1C[C@H]2[C@@H]3CCC4=CC(=O)C=C[C@]4(C)[C@@]3(F)[C@@H](O)C[C@]2(C)[C@@]1(O)C(=O)COP(=O)(O)O`, for which the cell count in assay [1] is 525. For the same molecule, the inhibition in [1] was -10.3% (inactive); in [3], -15.3% (inactive); in [5], 25.1% (inactive); in assay [10], 31.6% (inactive); in [11], -1.94% (inactive); in [12] it was 31.9% (inactive). In addition, the inhibition of aggregation in [2] was -19.8% (inactive). The results for the nuclei count in assay [2] and in assay [3] were 49.4% and 98.8%, respectively. Also, the z-score is 0.835 in assay [4] (setting [13]), 0.378 in assay [4] (setting [14]) and -0.291 in assay [4] (setting [15]). Further, in assay [6], the fluorescence slope is -0.516 (inactive). The NADPH fluorescence slope in assay [7] was -5.2e-05 (inactive). In addition, the slope in [8] was 0.00437 (inactive). For the same molecule, in assay [9], the result was inactive.
For the molecule `COC1=CC(=O)CC(C)C12Oc1c(Cl)c(OC)cc(OC)c1C2=O` (stereo not given), in assay [1], the cell count amounted to 555. The inhibition in assay [1] is -5% (inactive); in assay [3] it was -16.1% (inactive); in assay [5] it was -8.38% (inactive); in assay [10] it was -7.52% (inactive); in assay [11] it was 22.1% (inactive); in [12] it was 38.6% (inactive). For the same molecule, in [2], the inhibition of aggregation is 6.9% (inactive). For the same molecule, the nuclei count in assay [2] turned out to be 105%; in assay [3] it was 122%. The values for the z-score in assay [4] (setting [13]), in [4] (setting [14]) and in assay [4] (setting [15]) were -1.48, -1.27 and 1.79, respectively. Besides, the fluorescence slope in [6] is -0.459 (inactive). The NADPH fluorescence slope in [7] is -3.3e-05 (inactive). The slope in assay [8] was 0.00463 (inactive). In addition, the molecule was called inactive in assay [9].
